The source of these data is article PMC11006913.

Numbering of substitutions follows the chain as printed.

Common to all, as to experiment: PBM; 200 nM protein, PBS
Settings in all cases: dsDNA, one strand shown

In test [1] the target is T1, SIX6 (Homo sapiens, UniProt O95475 114-200, L167I).
T1 sequence: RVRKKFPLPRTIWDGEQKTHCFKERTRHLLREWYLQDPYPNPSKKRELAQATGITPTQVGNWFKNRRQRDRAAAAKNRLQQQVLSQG

The target of test [2] is T2, SIX6 (Homo sapiens, UniProt O95475 114-200, L143V).
T2 sequence: T1 sequence with L30V, I54L

The target of test [3] is T3, SIX6 (Homo sapiens, UniProt O95475 114-200, H141N).
T3 sequence: T1 sequence with H28N, I54L

Test [4] concerns the target T4, SIX6 (Homo sapiens, UniProt O95475 114-200, T165P).
T4 sequence: T1 sequence with T52P, I54L

Test [5] deals with T5, SIX6 (Homo sapiens, UniProt O95475 114-200, L167M).
T5 sequence: T1 sequence with I54M

Test [6] deals with T6, SIX6 (Homo sapiens, UniProt O95475 114-200, L143M).
T6 sequence: T1 sequence with L30M, I54L

In test [7] the target is T7, SIX6 (Homo sapiens, UniProt O95475 114-200, L143I).
T7 sequence: T1 sequence with L30I, I54L

The target in test [8] is T8, SIX6 (Homo sapiens, UniProt O95475 114-200, T165G).
T8 sequence: T1 sequence with T52G, I54L

Test [9] has as its target T9, SIX6 (Homo sapiens, UniProt O95475 114-200, T139Q).
T9 sequence: T1 sequence with T26Q, I54L

The target of test [10] is T10, SIX6 (Homo sapiens, UniProt O95475 114-200, T165A).
T10 sequence: T1 sequence with T52A, I54L

Test [11] deals with T11, SIX6 (Homo sapiens, UniProt O95475 114-200, L167V).
T11 sequence: T1 sequence with I54V

Test [12] deals with T12, SIX6 (Homo sapiens, UniProt O95475 114-200).
T12 sequence: T1 sequence with I54L

The target of test [13] is T13, SIX6 (Homo sapiens, UniProt O95475 114-200, T165I).
T13 sequence: T1 sequence with T52I, I54L

For the sequence GATCGATA, the binding signal with SIX6 [1] was 11 upbm affinity estimate (log intensity, higher = more binding, comparable within an allelic series); in the test with SIX6 [2], 10.3 upbm affinity estimate (log intensity, higher = more binding, comparable within an allelic series); in the test with SIX6 [3], 11 upbm affinity estimate (log intensity, higher = more binding, comparable within an allelic series); in the test with SIX6 [4], 9.87 upbm affinity estimate (log intensity, higher = more binding, comparable within an allelic series); with SIX6 [5] it was 10.5 upbm affinity estimate (log intensity, higher = more binding, comparable within an allelic series); in the test with SIX6 [6], 10.8 upbm affinity estimate (log intensity, higher = more binding, comparable within an allelic series). For the same sequence, the binding signal is 10.4 upbm affinity estimate (log intensity, higher = more binding, comparable within an allelic series) with SIX6 [7]; 11 upbm affinity estimate (log intensity, higher = more binding, comparable within an allelic series) with SIX6 [8]; 11.2 upbm affinity estimate (log intensity, higher = more binding, comparable within an allelic series) in the test with SIX6 [9]; 10.9 upbm affinity estimate (log intensity, higher = more binding, comparable within an allelic series) with SIX6 [10]; 10.8 upbm affinity estimate (log intensity, higher = more binding, comparable within an allelic series) with SIX6 [11]; 10.9 upbm affinity estimate (log intensity, higher = more binding, comparable within an allelic series) with SIX6 [12]. Further, in the test with SIX6 [13], the binding signal was 10.8 upbm affinity estimate (log intensity, higher = more binding, comparable within an allelic series).

Regarding CAGGGCGC, the binding signal with SIX6 [1] is 9.09 upbm affinity estimate (log intensity, higher = more binding, comparable within an allelic series); with SIX6 [2] it was 8.83 upbm affinity estimate (log intensity, higher = more binding, comparable within an allelic series); with SIX6 [3] it was 9.07 upbm affinity estimate (log intensity, higher = more binding, comparable within an allelic series); with SIX6 [4], 9 upbm affinity estimate (log intensity, higher = more binding, comparable within an allelic series); with SIX6 [5], 8.98 upbm affinity estimate (log intensity, higher = more binding, comparable within an allelic series); in the test with SIX6 [6], 9.04 upbm affinity estimate (log intensity, higher = more binding, comparable within an allelic series). Further, the binding signal was 8.98 upbm affinity estimate (log intensity, higher = more binding, comparable within an allelic series) with SIX6 [7]; 9.07 upbm affinity estimate (log intensity, higher = more binding, comparable within an allelic series) with SIX6 [8]; 8.97 upbm affinity estimate (log intensity, higher = more binding, comparable within an allelic series) with SIX6 [9]; 8.99 upbm affinity estimate (log intensity, higher = more binding, comparable within an allelic series) with SIX6 [10]; 9.01 upbm affinity estimate (log intensity, higher = more binding, comparable within an allelic series) in the test with SIX6 [11]; 9.01 upbm affinity estimate (log intensity, higher = more binding, comparable within an allelic series) with SIX6 [12]. The binding signal with SIX6 [13] is 8.97 upbm affinity estimate (log intensity, higher = more binding, comparable within an allelic series).

Regarding CTGATACC, the binding signal was 11.3 upbm affinity estimate (log intensity, higher = more binding, comparable within an allelic series) with SIX6 [1]; 10.4 upbm affinity estimate (log intensity, higher = more binding, comparable within an allelic series) with SIX6 [2]; 11.3 upbm affinity estimate (log intensity, higher = more binding, comparable within an allelic series) in the test with SIX6 [3]; 9.63 upbm affinity estimate (log intensity, higher = more binding, comparable within an allelic series) with SIX6 [4]; 10.6 upbm affinity estimate (log intensity, higher = more binding, comparable within an allelic series) in the test with SIX6 [5]; 11 upbm affinity estimate (log intensity, higher = more binding, comparable within an allelic series) with SIX6 [6]. Besides, the binding signal with SIX6 [7] is 10.4 upbm affinity estimate (log intensity, higher = more binding, comparable within an allelic series); with SIX6 [8], 11.4 upbm affinity estimate (log intensity, higher = more binding, comparable within an allelic series); in the test with SIX6 [9] it was 11.4 upbm affinity estimate (log intensity, higher = more binding, comparable within an allelic series); with SIX6 [10] it was 11.4 upbm affinity estimate (log intensity, higher = more binding, comparable within an allelic series); in the test with SIX6 [11], 11 upbm affinity estimate (log intensity, higher = more binding, comparable within an allelic series); in the test with SIX6 [12], 11.1 upbm affinity estimate (log intensity, higher = more binding, comparable within an allelic series). Also, the binding signal with SIX6 [13] was 11.1 upbm affinity estimate (log intensity, higher = more binding, comparable within an allelic series).

With GCGTATCA, the binding signal is 11.3 upbm affinity estimate (log intensity, higher = more binding, comparable within an allelic series) in the test with SIX6 [1]; 10.2 upbm affinity estimate (log intensity, higher = more binding, comparable within an allelic series) in the test with SIX6 [2]; 11.1 upbm affinity estimate (log intensity, higher = more binding, comparable within an allelic series) with SIX6 [3]; 9.54 upbm affinity estimate (log intensity, higher = more binding, comparable within an allelic series) with SIX6 [4]; 10.5 upbm affinity estimate (log intensity, higher = more binding, comparable within an allelic series) with SIX6 [5]; 11.2 upbm affinity estimate (log intensity, higher = more binding, comparable within an allelic series) with SIX6 [6]. Further, the binding signal is 10.3 upbm affinity estimate (log intensity, higher = more binding, comparable within an allelic series) in the test with SIX6 [7]; 11.3 upbm affinity estimate (log intensity, higher = more binding, comparable within an allelic series) with SIX6 [8]; 11.2 upbm affinity estimate (log intensity, higher = more binding, comparable within an allelic series) in the test with SIX6 [9]; 11.3 upbm affinity estimate (log intensity, higher = more binding, comparable within an allelic series) in the test with SIX6 [10]; 10.9 upbm affinity estimate (log intensity, higher = more binding, comparable within an allelic series) in the test with SIX6 [11]; 11.1 upbm affinity estimate (log intensity, higher = more binding, comparable within an allelic series) in the test with SIX6 [12]. Further, the binding signal in the test with SIX6 [13] was 11.1 upbm affinity estimate (log intensity, higher = more binding, comparable within an allelic series).

Turning to CAGGTATC, the binding signal with SIX6 [1] is 10.9 upbm affinity estimate (log intensity, higher = more binding, comparable within an allelic series); in the test with SIX6 [2], 10.2 upbm affinity estimate (log intensity, higher = more binding, comparable within an allelic series); with SIX6 [3] it was 10.9 upbm affinity estimate (log intensity, higher = more binding, comparable within an allelic series); with SIX6 [4] it was 9.6 upbm affinity estimate (log intensity, higher = more binding, comparable within an allelic series); with SIX6 [5], 10.5 upbm affinity estimate (log intensity, higher = more binding, comparable within an allelic series); with SIX6 [6], 10.7 upbm affinity estimate (log intensity, higher = more binding, comparable within an allelic series). The binding signal was 10.2 upbm affinity estimate (log intensity, higher = more binding, comparable within an allelic series) in the test with SIX6 [7]; 11.1 upbm affinity estimate (log intensity, higher = more binding, comparable within an allelic series) with SIX6 [8]; 11.1 upbm affinity estimate (log intensity, higher = more binding, comparable within an allelic series) with SIX6 [9]; 11 upbm affinity estimate (log intensity, higher = more binding, comparable within an allelic series) in the test with SIX6 [10]; 10.6 upbm affinity estimate (log intensity, higher = more binding, comparable within an allelic series) in the test with SIX6 [11]; 10.9 upbm affinity estimate (log intensity, higher = more binding, comparable within an allelic series) in the test with SIX6 [12]. Also, the binding signal with SIX6 [13] is 10.7 upbm affinity estimate (log intensity, higher = more binding, comparable within an allelic series).

On to GCCGCGCA, for which the binding signal in the test with SIX6 [1] was 8.96 upbm affinity estimate (log intensity, higher = more binding, comparable within an allelic series); with SIX6 [2], 8.97 upbm affinity estimate (log intensity, higher = more binding, comparable within an allelic series); with SIX6 [3], 8.91 upbm affinity estimate (log intensity, higher = more binding, comparable within an allelic series); in the test with SIX6 [4], 8.97 upbm affinity estimate (log intensity, higher = more binding, comparable within an allelic series); with SIX6 [5], 8.9 upbm affinity estimate (log intensity, higher = more binding, comparable within an allelic series); with SIX6 [6], 8.97 upbm affinity estimate (log intensity, higher = more binding, comparable within an allelic series). Also, the binding signal was 8.96 upbm affinity estimate (log intensity, higher = more binding, comparable within an allelic series) in the test with SIX6 [7]; 8.81 upbm affinity estimate (log intensity, higher = more binding, comparable within an allelic series) in the test with SIX6 [8]; 8.99 upbm affinity estimate (log intensity, higher = more binding, comparable within an allelic series) in the test with SIX6 [9]; 8.86 upbm affinity estimate (log intensity, higher = more binding, comparable within an allelic series) in the test with SIX6 [10]; 8.86 upbm affinity estimate (log intensity, higher = more binding, comparable within an allelic series) in the test with SIX6 [11]; 8.91 upbm affinity estimate (log intensity, higher = more binding, comparable within an allelic series) with SIX6 [12]. In addition, the binding signal in the test with SIX6 [13] is 8.89 upbm affinity estimate (log intensity, higher = more binding, comparable within an allelic series).
